Bioassay records: PubChem BioAssay, National Center for Advancing Translational Sciences (NCATS)
Only some compounds are listed: those with a hit (about 12% of all), similar ones and a draw of the others.
Pf growth 48h = Primary qHTS for delayed death inhibitors of the malarial parasite plastid, 48 hour incubation; P. falciparum luciferase growth in erythrocytes, 48 h; Potency, µM (doses to about 28.7 µM), without a hit: at the top dose activity change, negative = inhibition, hits mostly inhibitors; hit rate 5.9% among 310,000; also: % is scaled to controls: 0 for no effect and ±100 for the full control effect
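Growth was read as firefly luciferase luminescence after a 48 h, 37 C, 5% CO2 exposure of compounds to reporter-bearing P. falciparum cultures (0.1% parasitemia, 2% hematocrit final) in Albumax-supplemented RPMI 1640.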
SARS PLpro yeast = qHTS of Yeast-based Assay for SARS-CoV PLP. S. cerevisiae expressing SARS-CoV PLpro, growth rescue. hit rate 0.19% among 330,000. Potency, µM (titrated, usually from 32.9 µM), for the others: at the top dose activity, positive = growth rescue, most hits filed as activators; calls by dose curve; also: 0% is about no effect; nearly all actives have a fitted effect of over 55% in size
Sm TGR block = qHTS Assay for the Inhibitors of Schistosoma Mansoni Peroxiredoxins | Schistosoma mansoni thioredoxin glutathione reductase (TGR), Q962Y6 | purified TGR, DTNB reduction, TNB absorbance 405 nm | Potency, µM (doses to about 114 µM), inactives show at the highest dose activity change, negative = inhibition, actives largely listed as inhibitors | hit rate 3% among 360,000 | AID 485364, 2010; also: % is scaled to controls: 0 for no effect and ±100 for the full control effect; nearly all actives have a fitted effect of over 60% in size
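TGR 20 nM + NADPH 100 uM (dispensed conc.), cpd preinc 15 min RT; start with NADPH (500 uM addition) then DTNB (15 mM addition). Kinetic TNB absorbance, 405 nm filter. Four-parameter Hill fit across titration.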
Pf growth 96h = Primary qHTS for delayed death inhibitors of the malarial parasite plastid, 96 hour incubation | P. falciparum luciferase reporter growth, 96 h | Potency, µM (highest dose often 28.7 µM), for the others: at the top dose activity change, negative = inhibition, actives largely listed as inhibitors | AID 504834, 2011 | hit rate 6.9% among 320,000; also: % is scaled to controls: 0 for no effect and ±100 for the full control effect
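Plates of compound plus infected erythrocytes (2% hematocrit, 0.05% parasitemia final) incubate 96 hours, 37 C, 5% CO2. Detection reagent added; reduced luminescence from the parasites' luciferase reporter flags inhibition.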
Numbers without * were called inactive; u = inconclusive; x = not tested or not shown; ! = a repeat was not active. Unless noted, calls follow the shape of the dose curve; as a rule, active = well fitted curve in the direction sought with a large enough effect; inconclusive = small, poorly fitted or top-dose-only effect, or another doubt; inactive = no such curve, though single readings can be large; an effect the other way counts as inactive or inconclusive. Potency is read from the fitted curve at half-maximal effect.

SMILES	Pf growth 48h	SARS PLpro yeast	Sm TGR block	Pf growth 96h
CCc1cc(C(=O)c2ccc(OC)cc2)c(N)s1	3%	-1%	-11%	40%
Cc1ccc(N2C(=O)NC(NS(=O)(=O)c3ccccc3)(C(F)(F)F)C2=O)cc1C (stereo not drawn)	2%	3%	-7%	u
COc1ccc(N2CCN(C(c3ccccc3)c3nnc(-c4ccccc4Cl)o3)CC2)cc1 (stereo not drawn)	x	x	2%	x
N#Cc1ccc(COC(=O)c2cnc(Cl)c(Cl)c2)cc1	12%	10%	-9%	-14%
NC(=NCCCCCCN=C(N)/N=C(\N)Nc1ccc(Cl)cc1)/N=C(\N)Nc1ccc(Cl)cc1	0.33µM*	-37%	6%	u
COc1ccc(CCNC(=O)Nc2ccc(F)cc2F)cc1OC	0%	-1%	9%	-14%
Cc1noc(-c2ccc(-c3noc(-c4ccc(Cl)cc4)n3)cc2)n1	x	x	10%	x
Cc1oc(/N=C/c2ccccc2)c(C#N)c1C	20%	0%	-3%	u
Cc1nc(CSc2nsc(/C=C/N(C)C)c2C#N)cs1	u	-2%	-1%	9.3µM*
COc1cccc(-c2nc(CS(=O)CC(=O)NCCc3ccccc3)c(C)o2)c1 (stereo not drawn)	5%	0%	20µM*	-11%
O=C(N/N=C1/CN2CCC1CC2)c1cc2ccccc2cc1O	13µM*	-1%	2%	32%
COc1ccc(CC(=O)NC2CC(=O)N(c3ccc(C)c(C)c3)C2)cc1OC (stereo not drawn)	x	x	0%	x
Cc1cc(C)n(-c2nc3ccccc3nc2Nc2ccc(Cl)c(Cl)c2)n1	x	x	8%	x
COC(=O)C1CCN(C(=O)COC(=O)c2cc(-c3ccccc3)nc3ccc(OC)cc23)CC1	13µM*	-1%	2%	u
COc1ccc(NC(=O)NCc2ccc(Cl)cc2)cc1	12%	-2%	5%	3%
CCc1cccc(NC(=O)C(Cc2ccccc2)n2cccc2)c1 (stereo not drawn)	x	x	-1%	x
Cc1cccc(N2CCN(C(=O)c3noc4c3COc3ccc(C)cc3-4)CC2C)c1 (stereo not drawn)	5%	0%	5.6µM*!	u
COc1ccccc1NC(=O)c1cccc(S(=O)(=O)N2CCCCCC2)c1	x	x	7%	x
OC(c1ccc(F)cc1)C(c1ccccc1)N1CCOCC1 (stereo not drawn)	4%	x	-5%	1.9µM*
Cc1nc(N2CCN(c3ccccn3)CC2)c2c(C)c(C(=O)N3CCN(c4ccc(F)cc4)CC3)sc2n1	4.7µM*	-3%	-11%	1%
Cn1c(N)c(C(=O)CCl)c(=O)n(C)c1=O	x	-7%	25µM*	1%
COCCn1c(SCC(=O)N2CCCC2)nnc1-c1ccco1	24%	9%	-5%	35%
COc1ccccc1[C@@H]1C(c2cccc(Cl)c2)=NN(c2ccccc2)[C@H]1C(=O)N1CCOC1=O	15µM*	-7%	-1%	10µM*
COc1ccc(C(CCN2CCCC2)c2c(OC)cc(OC)c3c(-c4ccccc4)cc(=O)oc23)cc1 (stereo not drawn)	12µM*	12%	-6%	12µM*
Cc1ccc(-n2ncc3c(Nc4cccc(Cl)c4)ncnc32)c(C)c1	x	x	15%	x
SMILES	Pf growth 48h	SARS PLpro yeast	Sm TGR block	Pf growth 96h
CCOc1ccc(CN(C)C(C)C(=O)Nc2ccc([N+](=O)[O-])cc2Cl)cc1OC (stereo not drawn)	u	24%	2%	u
O=c1oc2ccccc2n1Cc1ccccc1Cl	4%	-3%	13%	4.7µM*
CC1(C)NC(=O)N(CC(=O)Nc2ccc(-n3cnnn3)cc2)C1=O	x	-1%	x	x
Cc1ccc(-n2ncc(C(=O)NCCN3CCc4ccccc4C3)c2C2CCN(C(=O)OC(C)(C)C)CC2)cc1	x	x	7%	x
CC1CCCN(C(=O)CCl)C1 (stereo not drawn)	4.7µM*	14%	u	1.5µM*
CC(=O)NC(NC(=S)Nc1ccc(N=Nc2ccccc2)cc1)C(Cl)(Cl)Cl (stereo not drawn)	12µM*	-3%	9%	183%
Cn1c(SCC(=O)N2c3ccccc3CCc3ccccc32)nnc1-c1cc2ccccc2cc1O	1.9µM*	7%	0%	-92%
